# Compound activity as filed in PubChem BioAssay.
# In the library only some 1.5% were active in any assay of this set; here they are far more common.
# a7 integrin act: activators of alpha7 integrin expression for muscular dystrophy; alpha7betagal myoblasts, beta-gal FDG fluorescence, 48 h; Potency, µM (highest dose often 38.3 µM), for the others: at the highest dose activation, hits mostly activators; AID 624291; 350,000 tested, 0.064% active;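 further: potency means the concentration at half of the fitted maximal effect; 100% = response of the positive control SU9516; nearly all actives have a fitted effect of over 60% in size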
#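 alpha7betagal+/- myoblasts (passage 13, 250/well) treated 48 h at 37C with compounds at 1:260 dilution of DMSO stock. Lysed, then beta-galactosidase activity read as FDG fluorescence (ex 480/em 540) after 30 min, with pre-read for autofluorescence.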
# IL2 activator: IL-2 activation; 360,000 tested, 0.065% active; activation, % (series mostly up to about 46 µM); IL-2 activation reporter assay, cell-based qHTS; stimulated with anti-CD3/CD4/CD28 beads; in transgenic mouse T cells; in the data active means activation above about 50%; inconclusive means mostly about 30% to 49%; further: 0% is about no effect
#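 Readout: EGFP and DsRed signals by fluorescent plate cytometry. Unstimulated transgenic mouse T cells received compound 60 min before antibody-bead stimulation, then incubated 18 h at 37 degrees C.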
# uPA generation: cell surface uPA generation inhibition. cell surface uPA generation assay, qHTS. Potency, µM (doses to about 38.3 µM), for the others: at the highest dose activity change, negative = inhibition, usual class: inhibitors. 330,000 tested, 0.31% active. AID 540303; active means well fitted inhibition curve with a large enough effect; inconclusive means small, poorly fitted or top-dose-only effect; inactive means no such curve, though single readings can be large or run the other way; tested in mouse RAW 264.7 cells; further: potency means the concentration at half of the fitted maximal effect; on the % scale 0 is the no-effect control and ±100 the full control effect; nearly all actives have a fitted effect of over 55% in size
# 12-LOX inh: inhibitors of human 12S-lipoxygenase ALOX12; P18054; purified 12hLO, xylenol orange hydroperoxide absorbance; Potency, µM (series often up to 108 µM), inactives show at the top dose activity change, negative = inhibition, hits mostly inhibitors; 580,000 tested, 1.1% active; AID 1671190; further: potency means the concentration at half of the fitted maximal effect; on the % scale 0 is the no-effect control and ±100 the full control effect
# Target sequence (P18054 whole entry, looked up): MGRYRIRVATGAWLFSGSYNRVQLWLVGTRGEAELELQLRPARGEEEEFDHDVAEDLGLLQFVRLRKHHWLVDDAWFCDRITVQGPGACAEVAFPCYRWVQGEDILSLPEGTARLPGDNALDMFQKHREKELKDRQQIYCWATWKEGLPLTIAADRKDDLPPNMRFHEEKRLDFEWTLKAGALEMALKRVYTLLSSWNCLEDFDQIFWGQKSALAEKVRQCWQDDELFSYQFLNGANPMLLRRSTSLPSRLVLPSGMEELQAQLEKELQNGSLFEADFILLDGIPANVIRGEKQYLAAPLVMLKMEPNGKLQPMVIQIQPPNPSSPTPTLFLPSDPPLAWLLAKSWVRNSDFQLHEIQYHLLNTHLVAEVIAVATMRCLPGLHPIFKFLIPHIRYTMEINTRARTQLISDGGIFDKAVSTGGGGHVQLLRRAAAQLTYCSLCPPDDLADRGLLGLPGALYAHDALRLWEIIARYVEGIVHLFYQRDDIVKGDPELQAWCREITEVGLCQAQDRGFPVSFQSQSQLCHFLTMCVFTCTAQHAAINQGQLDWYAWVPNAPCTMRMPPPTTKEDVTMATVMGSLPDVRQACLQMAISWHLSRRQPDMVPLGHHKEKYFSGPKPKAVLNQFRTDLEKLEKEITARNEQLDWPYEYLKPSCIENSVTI
#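 Hydroperoxide product was detected by ferrous iron/xylenol orange as the 573 to 405 nm absorbance ratio. Arachidonic acid at 40 uM (final) was turned over for 30 min at room temperature by 150 nM human 12hLO, pH 7.0 Hepes buffer, after 15 min compound preincubation.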
# Nrf2 activator: Nrf2 pathway activation | 410,000 tested, 0.31% active | Potency, µM (highest dose often 46.1 µM), inactives show at the highest dose activation, usual class: activators | AREc32 ARE-luciferase reporter (MCF7-derived line), luminescence, 24 h; further: potency means the concentration at half of the fitted maximal effect; % of control where 0% means no effect; nearly all actives have a fitted effect of over 65% in size
#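 Luciferase luminescence (Steady-Glo, 30 min at room temperature) served as the read-out of ARE activation in AREc32 cells treated with compounds for 24 hr at 37 deg C.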
# Starred values were filed as active, the others as inactive; ? = inconclusive; . = no result given; [ ] = another dose, or the depositor's remark. Unless noted, the call rests on the fitted dose curve; in most records, active means well fitted curve in the direction sought with a large enough effect; inconclusive means small, poorly fitted or top-dose-only effect, or another doubt; inactive means no such curve, though single readings can be large; an effect the other way counts as inactive or inconclusive.
SMILES,a7 integrin act,IL2 activator,uPA generation,12-LOX inh,Nrf2 activator
CCCCc1cc(=O)oc2cc(OCC(=O)Nc3ccccn3)ccc12,-11%,0,?,18%,13µM*
CC(C)CC(=O)/C(=C\c1ccc(Cl)cc1Cl)n1cncn1,-59%,-3,7.1µM*,.,-5%
CCOC(=O)c1sc(=S)n(-c2ccc(C)cc2)c1N,-29%,-1,2%,?,1%
COc1ccc2oc(=O)c(C(=O)Nc3cccc(C(C)=O)c3)cc2c1,?,1,-2%,0%,0%
COc1ccc(C(=O)CC2OC(=O)c3ccccc32)cc1OC (configuration not stated),-38%,-2,3%,1%,?
CSc1ccc(C2C(C(=O)c3ccco3)=C(O)C(=O)N2c2nnc(SC)s2)cc1 (configuration not stated),-10%,0,?,40µM*,3%
CC(CN1CCOCC1)NS(=O)(=O)c1ccc(F)cc1Cl (configuration not stated),.,.,.,9%,.
O[C@H]1C[C@H](c2ccc(Cl)cc2)N(Cc2cccs2)C[C@@H]1n1cc(-c2ccc(F)cc2)nn1,-9%,-2,.,35µM*,-2%
Cc1ccc(-c2ccnc(=S)[nH]2)cc1C,.,.,.,2.5µM*,.
CN(Cc1ccccc1C(F)(F)F)C(=O)C1CC1,.,.,.,59%[176 µM],.
Cc1cc(N2C(=O)C(O)=C(C(=O)c3ccco3)C2c2ccc([N+](=O)[O-])cc2)no1 (configuration not stated),1%,-1,-2%,45µM*,3%
Cc1c(-c2cccc(F)c2)c(=O)oc2ccccc12,.,.,.,-30%,.
O=C(Cc1ccccc1)NCc1ccc(-n2cccc2)cc1,-18%,-2,1.8µM*,-8%,-1%
COc1cccc2c1OCC(C(=O)N1CCC(Cn3cc(C)cn3)CC1)C2 (configuration not stated),.,.,.,1%,.
CN(C)c1ccc(/C=C(\C#N)c2ccccc2)cc1,-18%,-4,0.89µM*,.,-1%
Cc1cc2oc(=O)cc(CN3CCCCC3C)c2cc1Cl (configuration not stated),-19%,-3,3%,18µM*,0%
Cc1ccc(-c2cnc(CCC(=O)N(C)Cc3ccco3)o2)cc1C,.,.,.,13%,.
Cn1ccnc1C(=O)c1cccc(NC(=O)C(=O)N[C@H](CO)Cc2ccccc2)c1,.,.,.,1%,.
Cc1ccc2c(c1)Oc1ccc(S(=O)(=O)N(C)c3ccccc3Cl)cc1C(=O)N2,.,.,.,-9%,.
CC(=O)NCCNc1ccnc(-c2ccccc2C(F)(F)F)n1,.,.,.,-15%,.
COC[C@@H]1CN(C(=O)c2ccc(F)c(F)c2)C[C@H]1C(N)=O,.,.,.,20%,.
CCCCn1nc(C(=O)Nc2ccc(OC(F)F)c(Cl)c2)c2ccccc2c1=O,.,.,.,-2%,.
O=C(c1ccccc1)c1cc(Cl)ccc1N1C(=O)C=CC1=O,-64%,0,-10%,7.9µM*,3%
O=C(O)c1cnc(OCC(F)(F)F)c(Cl)c1,.,.,.,-8%,.
O=C(/C=C/c1ccco1)OCC(=O)c1ccccc1,.,.,.,-57%,.
SMILES,a7 integrin act,IL2 activator,uPA generation,12-LOX inh,Nrf2 activator
OC1CC([C@H](NC2CSCCSC2)c2ccc3c(c2)CCO3)C1 (some centres not stated),.,.,.,46%,.
S=C(NCc1ccccc1)NCc1ccccc1,-15%,-1,-16%,-3%,0%
Cc1cccc(C)c1-n1nnnc1SCc1nc2ccccc2o1,.,.,.,-22%,.
CCCCC1CCC(C(=O)OC(C)C(=O)Nc2ccc(NC(C)=O)cc2)CC1 (configuration not stated),22%,-2,-1%,40µM*,0%
O=C1[C@@H]2C[C@@H](CN2C(=O)NCc2ccccc2)Oc2ccccc2N1CC1CC1,.,.,.,14%[176 µM],.
CN(C)C[C@@H]1CN(Cc2ccccn2)C[C@H]1NC(=O)c1ccc(Cl)s1,.,.,.,13%,.
Cc1ccc(/C=C2\SC(=S)N(Cc3ccccc3)C2=O)o1,13%[7.66 µM],2,4%,45µM*,-1%
O=C(NC1CCN(c2cc(C(F)(F)F)ncn2)CC1)c1ccccc1F,.,.,.,-14%,.
NS(=O)(=O)c1ccc(NC(=O)c2ccc(CNS(=O)(=O)c3cc(C(F)(F)F)ccc3Cl)cc2)cc1,10µM*,-1,10%,0%,-1%
Cc1ccccc1Nc1n[nH]c(=S)s1,0%,3,.,?,-1%
COc1cc2c(c(OC)c1OC)-c1c(cc3c(c1O)OCO3)C[C@@H](C)[C@@H](C)C2,-22%,0,11µM*,30%,0%
CNC(=O)N1CCC(C2CCN(C(=O)Cc3ccsc3)C2)CC1 (configuration not stated),.,.,.,7%,.
Cc1ccccc1CC(=O)N1CCC2(CC1)N(c1ccccc1)C(=O)CS2(=O)=O,.,.,.,34%,.
CSc1nccc(-c2cc(Cl)sc2Cl)n1,28%,1,0%,-14%,11µM*
COc1ccc(C(=O)NC(=S)NNC(=O)c2cnccn2)cc1,3%,0,-1%,-11%,0%
COc1ccc(NC(=S)NCCc2c[nH]c3ccccc23)cc1,-19%,0,7%,50µM*,0%
[N-]=C=C1C(=S)NC(=O)[C@H]([n+]2ccccc2)[C@H]1c1ccc(Cl)cc1,25%,-2,-1%,10µM*,0%
Cc1nn(-c2ccc(C(C)C)cc2)c(C)c1[C@@H]1C=C[C@@H](NC(=S)NC2CCCCC2)C1,.,.,.,40µM*,.
O=C(Cc1cccc(C(F)(F)F)c1)NC1(c2ccccc2)CCC1,.,.,.,35µM*,.
Oc1ccc2c(c1)oc1cc(O)ccc12,-42%,-2,?,-15%,13µM*
CC1=C(C(=O)Nc2ccccc2)C(c2ccc(Cl)cc2)n2c(s/c(=C/c3cccc(OCC(=O)O)c3)c2=O)=N1 (configuration not stated),8%,1,-2%,45µM*,16%
Cc1ccc(NC2c3ncccc3C(=O)N2c2ccccc2C)cc1C (configuration not stated),34%,0,2%,10µM*,5%
Cc1ccc(NC2=C(Cl)C(=O)OC2OC(=O)c2ccc(C)cc2)cc1 (configuration not stated),-6%,-3,-1%,7.9µM*,?
CCCn1ccc2sc(C)c(C(=O)NCc3ccc(F)cc3)c2c1=O,.,.,.,39%,.
CC(C)NC(=O)c1cccc2c1CCCN2Cc1nc(-c2cccc(Cl)c2)no1,.,.,.,0%,.
O=C(CCc1cc(=O)[nH]o1)N[C@@H]1CCOC[C@H]1O,.,.,.,-4%,.
CC1(C)CC(=O)C2=C(C1)NC(=S)C(C#N)C21CCCCC1 (configuration not stated),-9%,0,-10%,7.9µM*,5%
O=C(NC(=S)Nc1cccc(NC(=S)NC(=O)c2ccco2)n1)c1ccco1,-28%,1,-1%,?,6.3µM*
